Among the data in PubChem BioAssay are growth inhibition and outcome values, retold here.

For some assays here: Measured potencies and affinities stand elsewhere. Active and inactive are the calls of the source. Unless noted, how the calls were made is not given here.

Chain of Calcium-dependent protein kinase 1 (Plasmodium falciparum (isolate 3D7)) (P62344 whole entry, looked up): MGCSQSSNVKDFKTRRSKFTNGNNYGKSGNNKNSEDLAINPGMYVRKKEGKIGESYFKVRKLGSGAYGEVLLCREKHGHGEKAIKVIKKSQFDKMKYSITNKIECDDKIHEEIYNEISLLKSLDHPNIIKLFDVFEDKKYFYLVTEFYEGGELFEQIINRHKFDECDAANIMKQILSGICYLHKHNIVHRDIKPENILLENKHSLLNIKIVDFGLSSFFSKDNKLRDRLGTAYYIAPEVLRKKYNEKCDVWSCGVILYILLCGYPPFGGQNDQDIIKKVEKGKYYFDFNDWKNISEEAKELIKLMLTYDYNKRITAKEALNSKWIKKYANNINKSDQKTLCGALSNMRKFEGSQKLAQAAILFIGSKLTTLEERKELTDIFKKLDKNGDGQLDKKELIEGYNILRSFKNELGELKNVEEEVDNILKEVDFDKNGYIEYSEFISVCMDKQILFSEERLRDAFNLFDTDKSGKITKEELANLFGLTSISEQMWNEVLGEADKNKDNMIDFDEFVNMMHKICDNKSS

Tested on in the first assay: not listed separately
The assay can be described thus: inhibition of 3D7 malaria parasite growth – strain 3D7 (AID 2306).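 Further: 0% = DMSO wells and 100% = chloroquine plus artemisinin control wells.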 The conditions noted are these: P. falciparum 3D7 erythrocytic growth, LDH absorbance, 72 h; at 2 µM; stronger effect = higher value.
With `FC(F)(F)c1ccc2nc(-c3cccc(-c4ccc(CNCc5cnn(-c6ccccc6)n5)cc4)c3)[nH]c2c1`, the growth inhibition is 101% (active).
On the same count and under the same terms, next, `N=C(N)c1cc(Cl)cc(NC(=O)Nc2cc(Cl)cc(C(=N)N)c2)c1`: 92% (active); `COc1cccc(C=CC(=O)N(CCN)Cc2ccccc2)c1`: 99% (active); `Cn1nc(C(F)(F)F)c(-c2ccc(Br)cc2)c1NC(=O)Cc1ccccc1F`: 102% (active).
Still for that read-out and setting: next, `CN(C)CCCN1C(=O)c2[nH]nc(-c3ccc(Cl)cc3O)c2C1c1ccc(Cl)cc1` (stereo not given): 99% (active); `COc1ccc2nc(-c3cc(-c4ccc(NC(=O)C(C)C)cc4)cnc3N)[nH]c2c1`: 101% (active).
Same read-out and setting: next, `COc1cc(NC(=O)c2nn(CCCN3CCC(N4CCCC4)CC3)cc2-c2ccc(Cl)c(Cl)c2)cc(OC)c1OC`: 103% (active).
Turning to `O=C(Nc1ccccc1)Nc1cccc(-c2cc(CNCCc3ccccc3)sc2-c2ccncc2)c1`, the growth inhibition was 100% (active).
As to `O=C(Nc1cccc(C(F)(F)F)c1)NC1CCN(c2ccnc3cc(Cl)ccc23)C1` (stereo not given), the growth inhibition is 101% (active).
For `Cc1onc(-c2c(Cl)cccc2Cl)c1C(=O)NC1=NC(C)(C)ON1c1ccccc1`, the growth inhibition is 97% (active).
Consider `CCOc1ccccc1C(=O)Nc1cccc(-c2nc3ncccn3c2C)c1`, for which the growth inhibition was 92% (active).
With `CCOc1cc(C)c(C2CCN(CCCCNC(=O)c3ccc(NC(=O)c4ccc(Cl)cc4)cc3)CC2)cc1C`, the growth inhibition is 100% (active).
Turning to `CC(C)Cn1cc(C2CCN(CCN3CCC(CNC(=O)c4ccc(NC(=O)c5cc(Cl)cc(Cl)c5)cc4)CC3)CC2)c2ccccc21`, the growth inhibition is 91% (active).
Regarding `Fc1ccc2nc(-c3ccc(-c4ccc(CN5CCN(CCN6CCOCC6)CC5)cc4)s3)[nH]c2c1`, the growth inhibition was 99% (active).
With `COc1ccc(-c2nc(NC(=O)Cc3ccc4c(c3)OCCO4)sc2C)cc1`, the growth inhibition was 100% (active).
The same measure, in the same setting: next, `Nc1ccc(-c2cc(Cl)cc(Cl)c2)cc1-c1cc2ccccc2[nH]1`: 101% (active); `CC(CNc1ccnc(Nc2ccc3[nH]c(=O)[nH]c3c2)n1)c1ccccc1` (stereo not given): 99% (active).
For the compound `CCCCCCCN1CC[C@@H](CCCc2ccnc3ccc(OC)cc23)[C@@H](CNC)C1`, the growth inhibition is 101% (active).
Turning to `NC1(C(=O)O)Cc2ccc(Cl)cc2C1` (stereo not given), the growth inhibition is 93% (active).
Consider `COc1ccc(CN(C)Cc2ccc(NC(=O)c3cccc4c(=O)c5cccc(C)c5[nH]c34)cc2)cc1OC`, for which the growth inhibition was 92% (active).
Consider `Cc1ccc(-c2nc3ccc(C(=O)NC4CCN(Cc5ccccc5)CC4)cc3[nH]2)cc1`, for which the growth inhibition is 100% (active).
Turning to `Cc1ccc(O)cc1Nc1ccnc2cc(-c3ccncc3)ccc12`, the growth inhibition is 100% (active).
On to `O=S(=O)(Nc1cccc(CCN2CCC(N3CCCCC3)CC2)c1)c1cccc2cccnc12`, for which the growth inhibition is 98% (active).
On the same count and under the same terms, next, `O=C(NC(=O)c1ccccc1)NC1CCN(c2ccnc3cc(Cl)ccc23)C1` (stereo not given): 101% (active).
In the case of `Cc1c(Cl)cccc1S(=O)(=O)N1CCCCC(c2ccc(C(F)(F)F)cc2)=N1`, the growth inhibition is 86% (active).
Consider `CC1CCCN(C(=O)C(C)Nc2cc(Cl)ccc2N2CCOCC2)C1` (stereo not given), for which the growth inhibition is 101% (active).
Still for that read-out and setting: next, `Cc1cc(N(C)C)nc(Nc2ccc(NC(=O)c3ccccc3Cl)cc2)n1`: 88% (active).
For `COc1cc(-c2nc(-c3ccccc3)c(-c3ccccc3)[nH]2)cc(OC)c1O`, the growth inhibition was 100% (active).
With `CCC(C)NC(=O)Nc1ccc(-c2cccc(-c3nc4c(C)cccc4[nH]3)c2)cc1` (stereo not given), the growth inhibition is 102% (active).
In the case of `N#Cc1cccc(CN2CCCN(Cc3cccc(C(=O)Nc4ccc(Cl)cc4)c3)CC2)c1`, the growth inhibition is 82% (active).
In the case of `CC(CCNc1c2ccccc2nc2ccccc12)N1CCN(C)CC1` (stereo not given), the growth inhibition was 101% (active).
On the same count and under the same terms, next, `CCN(CC)c1nc(N)c2c(N)nc3c(c2c1C#N)C(=O)CN3Cc1ccccc1`: 96% (active); `Cc1ccc(-c2cc(C(=O)Nc3ccc(S(=O)(=O)N4CCOCC4)cc3)[nH]n2)c(O)c1C`: 91% (active); `COc1ccc(Br)cc1/C=C/C(=O)Nc1ccc(C2CCN(C)CC2)cc1`: 101% (active).
On to `CC(C)Cn1c(N)cc(=O)n(C)c1=O`, for which the growth inhibition was 100% (active).
Same read-out and setting: next, `CC1(C)N=C(N)N=C(N)N1OCCCO`: 96% (active); `O=C(/C=C/c1ccc(Cl)c(Cl)c1)NCCCCCN1CCCN(C(=O)Nc2ccc(C(F)(F)F)cc2)CC1`: 102% (active); `CCOC(=O)C(NC(=O)Cc1ccccc1)C(C)C` (stereo not given): 96% (active).
Regarding `COc1cc(Nc2ncnc3cc(OC)c(OC)cc23)cc([N+](=O)[O-])c1`, the growth inhibition was 97% (active).
As to `COc1cc2c(cc1OC)CN(c1cc(N)c3cc(OC)c(OC)cc3n1)CC2`, the growth inhibition is 100% (active).

Another assay has as its target Calcium-dependent protein kinase 1 (Plasmodium falciparum (isolate 3D7)) (UniProt P62344). The assay is described as follows: PfCDPK1 kinase inhibitors, biochemical, TCAMS library (AID 1159585; cut-off not given, nearly all actives have IC50 up to about 0.98 µM;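 further: inhibitors leave more ATP so luminescence rises with inhibition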). The conditions noted are these: recombinant PfCDPK1, Kinase-Glo ATP depletion luminescence. On the technique in general: Kinase-Glo measures the ATP left after a reaction by luminescence.
`FC(F)(F)c1ccc2nc(-c3cccc(-c4ccc(CNCc5cnn(-c6ccccc6)n5)cc4)c3)[nH]c2c1`: the result was inactive.
Regarding `N=C(N)c1cc(Cl)cc(NC(=O)Nc2cc(Cl)cc(C(=N)N)c2)c1`, the outcome was inactive.
On to `COc1cccc(C=CC(=O)N(CCN)Cc2ccccc2)c1`, for which the result was inactive.
On the same count and under the same terms, next, `Cn1nc(C(F)(F)F)c(-c2ccc(Br)cc2)c1NC(=O)Cc1ccccc1F`: “inactive”; `CN(C)CCCN1C(=O)c2[nH]nc(-c3ccc(Cl)cc3O)c2C1c1ccc(Cl)cc1` (stereo not given): “inactive”.
On the same count and under the same terms, next, `COc1ccc2nc(-c3cc(-c4ccc(NC(=O)C(C)C)cc4)cnc3N)[nH]c2c1`: “inactive”; `COc1cc(NC(=O)c2nn(CCCN3CCC(N4CCCC4)CC3)cc2-c2ccc(Cl)c(Cl)c2)cc(OC)c1OC`: “inactive”.
As for `O=C(Nc1ccccc1)Nc1cccc(-c2cc(CNCCc3ccccc3)sc2-c2ccncc2)c1`, the result was inactive.
As to `O=C(Nc1cccc(C(F)(F)F)c1)NC1CCN(c2ccnc3cc(Cl)ccc23)C1` (stereo not given), the result was inactive.
As for `Cc1onc(-c2c(Cl)cccc2Cl)c1C(=O)NC1=NC(C)(C)ON1c1ccccc1`, the outcome was inactive.
Consider `CCOc1ccccc1C(=O)Nc1cccc(-c2nc3ncccn3c2C)c1`, for which the outcome was inactive.
For the compound `CCOc1cc(C)c(C2CCN(CCCCNC(=O)c3ccc(NC(=O)c4ccc(Cl)cc4)cc3)CC2)cc1C`, the outcome was inactive.
Regarding `CC(C)Cn1cc(C2CCN(CCN3CCC(CNC(=O)c4ccc(NC(=O)c5cc(Cl)cc(Cl)c5)cc4)CC3)CC2)c2ccccc21`, the result was inactive.
For the compound `Fc1ccc2nc(-c3ccc(-c4ccc(CN5CCN(CCN6CCOCC6)CC5)cc4)s3)[nH]c2c1`, the outcome was inactive.
On the same count and under the same terms, next, `COc1ccc(-c2nc(NC(=O)Cc3ccc4c(c3)OCCO4)sc2C)cc1`: “inactive”; `Nc1ccc(-c2cc(Cl)cc(Cl)c2)cc1-c1cc2ccccc2[nH]1`: “inactive”.
Regarding `CC(CNc1ccnc(Nc2ccc3[nH]c(=O)[nH]c3c2)n1)c1ccccc1` (stereo not given), the result was inactive.
For the compound `CCCCCCCN1CC[C@@H](CCCc2ccnc3ccc(OC)cc23)[C@@H](CNC)C1`, the result was inactive.
With `NC1(C(=O)O)Cc2ccc(Cl)cc2C1` (stereo not given), the outcome was inactive.
Take `COc1ccc(CN(C)Cc2ccc(NC(=O)c3cccc4c(=O)c5cccc(C)c5[nH]c34)cc2)cc1OC`: the outcome was inactive.
Consider `Cc1ccc(-c2nc3ccc(C(=O)NC4CCN(Cc5ccccc5)CC4)cc3[nH]2)cc1`, for which the outcome was inactive.
Same read-out and setting: next, `Cc1ccc(O)cc1Nc1ccnc2cc(-c3ccncc3)ccc12`: “inactive”; `O=S(=O)(Nc1cccc(CCN2CCC(N3CCCCC3)CC2)c1)c1cccc2cccnc12`: “inactive”; `O=C(NC(=O)c1ccccc1)NC1CCN(c2ccnc3cc(Cl)ccc23)C1` (stereo not given): “inactive”.
On the same count and under the same terms, next, `Cc1c(Cl)cccc1S(=O)(=O)N1CCCCC(c2ccc(C(F)(F)F)cc2)=N1`: “inactive”; `CC1CCCN(C(=O)C(C)Nc2cc(Cl)ccc2N2CCOCC2)C1` (stereo not given): “inactive”; `Cc1cc(N(C)C)nc(Nc2ccc(NC(=O)c3ccccc3Cl)cc2)n1`: “inactive”.
For `COc1cc(-c2nc(-c3ccccc3)c(-c3ccccc3)[nH]2)cc(OC)c1O`, the outcome was inactive.
Still for that read-out and setting: next, `CCC(C)NC(=O)Nc1ccc(-c2cccc(-c3nc4c(C)cccc4[nH]3)c2)cc1` (stereo not given): “inactive”; `N#Cc1cccc(CN2CCCN(Cc3cccc(C(=O)Nc4ccc(Cl)cc4)c3)CC2)c1`: “inactive”; `CC(CCNc1c2ccccc2nc2ccccc12)N1CCN(C)CC1` (stereo not given): “inactive”.
With `CCN(CC)c1nc(N)c2c(N)nc3c(c2c1C#N)C(=O)CN3Cc1ccccc1`, the outcome was inactive.
Still for that read-out and setting: next, `Cc1ccc(-c2cc(C(=O)Nc3ccc(S(=O)(=O)N4CCOCC4)cc3)[nH]n2)c(O)c1C`: “inactive”; `COc1ccc(Br)cc1/C=C/C(=O)Nc1ccc(C2CCN(C)CC2)cc1`: “inactive”; `CC(C)Cn1c(N)cc(=O)n(C)c1=O`: “inactive”.
Regarding `CC1(C)N=C(N)N=C(N)N1OCCCO`, the result was inactive.
`O=C(/C=C/c1ccc(Cl)c(Cl)c1)NCCCCCN1CCCN(C(=O)Nc2ccc(C(F)(F)F)cc2)CC1`: the result was inactive.
For the compound `CCOC(=O)C(NC(=O)Cc1ccccc1)C(C)C` (stereo not given), the outcome was inactive.
With `COc1cc(Nc2ncnc3cc(OC)c(OC)cc23)cc([N+](=O)[O-])c1`, the result was inactive.
In the case of `COc1cc2c(cc1OC)CN(c1cc(N)c3cc(OC)c(OC)cc3n1)CC2`, the result was inactive.
